According to PubChem BioAssay:

Assay: Wnt pathway potentiators raising nuclear beta-catenin – imaging, WNT3A-conditioned medium, mouse C2C12, NPC library, primary screen (AID 1117326); note: reference of the scale not given here
Conditions: stimulation, at 2 µM, stronger effect = higher value

SMILES	nuclear beta-catenin stimulation [%]
CC(O)CCCCn1c(=O)c2c(ncn2C)n(C)c1=O (centres undefined)	3.3
O=C(O)C(Cc1cc(I)c(O)c(I)c1)c1ccccc1 (centres undefined)	0.8
CCC(C(=O)O)c1ccc(N2Cc3ccccc3C2=O)cc1 (centres undefined)	-0.1
O=C(N/N=C/c1ccccc1O)c1ccncc1	11.1
CC12CCC(C[N+](C)(CCC[N+](C)(C)C)C1)C2(C)C (centres undefined)	0
CC1(C)OC[C@@H](COC(=O)CCc2ccc(OC[C@@H](O)CNCCNC(=O)N3CCOCC3)cc2)O1	1.1
O=C(Nc1ncc([N+](=O)[O-])s1)c1cccs1	-1.2
COc1cc(NS(=O)(=O)c2ccc(N)cc2)nc(C)n1	10.1
Cc1ccc(S(=O)(=O)NC(=O)NC2CCCCC2)cc1	0.3
C=CCOc1cc(Cl)ccc1C(=O)NCCN(CC)CC	0.3
COc1cc(/C=C/C(=O)O[C@H]2CC[C@]34C[C@]35CC[C@]3(C)[C@@H]([C@H](C)CCC=C(C)C)CC[C@@]3(C)[C@@H]5CC[C@H]4C2(C)C)ccc1O	-1.7
C[C@@H](O)[C@H](N)C(=O)O	0.7
CCOc1ccccc1O[C@H](c1ccccc1)[C@H]1CNCCO1	-2.9
O=C(/C=C/c1ccccc1)OCc1ccccc1	0.1
CN[C@H](CC(C)C)C(=O)N[C@H]1C(=O)N[C@@H](CC(N)=O)C(=O)N[C@H]2C(=O)N[C@H]3C(=O)N[C@H](C(=O)N[C@H](C(=O)O)c4cc(O)cc(O)c4-c4cc3ccc4O)[C@H](O)c3ccc(c(Cl)c3)Oc3cc2cc(c3O[C@@H]2OC(CO)[C@@H](O)[C@H](O)[C@@H]2O[C@H]2C[C@](C)(N)[C@H](O)[C@H](C)O2)Oc2ccc(cc2Cl)[C@H]1O (some centres undefined)	2.4
O=C(OCC(O)CO)c1ccccc1Nc1ccnc2c(C(F)(F)F)cccc12 (centres undefined)	0.5
CCN1CCCC1=O	2.9
NC(=O)NC1N=C([O][Al])NC1=O (centres undefined)	-0.2
CC1CCCCN1CCCOC(=O)c1ccc(OC2CCCCC2)cc1 (centres undefined)	4.4
NC[C@H]1O[C@H](O[C@H]2[C@@H](O)[C@@H](O[C@H]3O[C@H](CO)[C@@H](O)[C@H](N)[C@@H]3O)[C@H](N)C[C@@H]2N)[C@H](N)C[C@H]1O	1.4

SMILES	nuclear beta-catenin stimulation [%]
O=P(O)(O)C(Sc1ccc(Cl)cc1)P(=O)(O)O	1.6
Cc1onc(-c2c(Cl)cccc2Cl)c1C(=O)Cl	0.5
Cc1cccc(N(C)C(=S)Oc2ccc3c(c2)CCC3)c1	-1.8
CCCCCCCCCCCCCCCCCCO	-0.4
Oc1ccc(Cl)cc1Sc1cc(Cl)ccc1O	0
CC1CN(c2cc3c(cc2F)c(=O)c(C(=O)O)cn3-c2ccc(F)cc2F)CCN1 (centres undefined)	0
CCCCCCCCCCCCCCCC(=O)OC(C)C	1.3
CC(=O)Oc1ccc(C2(c3ccc(OC(C)=O)cc3)Oc3ccccc3NC2=O)cc1	9.3
CC(=O)Nc1ccn(C2COC(COC(=O)c3ccccc3)O2)c(=O)n1 (centres undefined)	-0.9
CCc1cc(S(=O)(=O)O)c2cc(C(C)C)cccc1-2	-2.2
CCCc1ncc(C(=O)O)s1	-1.2
CN1C(CSCC(F)(F)F)Nc2cc(Cl)c(S(N)(=O)=O)cc2S1(=O)=O (centres undefined)	-1.1
CCCCCC[C@@H](CCC)C(=O)O	-0.9
Cc1ccccc1C(=O)Nc1ccc(C(=O)N2CCCC(N(C)C)c3ccccc32)cc1 (centres undefined)	30
Cn1c(=O)c2[nH]c(Br)nc2n(C)c1=O	2
CN1CC(=O)NC1=N	1.5
C=CCN1CCc2nc(N)sc2CC1	1
CO/N=C(\C(=O)O)c1csc(NC(=O)CCl)n1	2.9
Cc1cc(CC(=O)O)c(C)n1-c1ccc(Cl)cc1	-0.4
